Assay [1] in a line: ATG_NFI_CIS: Attagene CIS-FACTORIAL HepG2 Assay for human Nuclear Factor I (NFI) (AID 2282989). Conditions: HepG2 cis-regulatory reporter, NFI response element transcription; actives raise or lower the signal. In short, it runs like this: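 Reporter transcription driven by endogenous transcription factors in HepG2 cells; 24 h treatment. Quantitation by labelled RT-PCR fragments on capillary electrophoresis, gain- or loss-of-signal relative to DMSO.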

For assay [2], the target named is Myc proto-oncogene protein (Homo sapiens) (UniProt P01106). Description: ATG_Myc_CIS: Attagene CIS-FACTORIAL HepG2 Assay for human Myelocytomatosis (Myc) Proto-Oncogene Transcription Factor (AID 2282990). The settings on record: HepG2, Attagene cis-reporter transcription factor activity; actives raise or lower the signal. In short, it runs like this: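 HepG2 cells transiently transfected with multiple cis-promoter-driven reporter transcription units, so endogenous TF activity is read. After 24 h compound exposure, reporter mRNA was quantified by RT-PCR, 6-FAM labelling, HpaI digestion and capillary electrophoresis; bidirectional fit versus DMSO.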

Assay [3] is described as follows: ATG_NF_kB_CIS: Attagene CIS-FACTORIAL HepG2 Assay for human Nuclear Factor Kappa B (NF-kB) (AID 2282991). The settings on record: HepG2 Attagene cis-factorial NF-kB reporter mRNA; actives raise or lower the signal. The procedure, abridged:
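Read-out: reporter transcript levels quantified by RT-PCR plus capillary electrophoresis of 6-FAM-labelled, HpaI-cut fragments. Transfected HepG2 cells, 24 h compound exposure, endogenous NF-kB-driven cis element; gain or loss scored versus DMSO.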

A short description of assay [4]: ATG_NRF2_ARE_CIS: Attagene CIS-FACTORIAL HepG2 Assay for human Nuclear Factor Erythroid 2 Related Factor 2 (NFR2) response to Antioxidant Response Elements (ARE) (AID 2282992).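 As to AC50: reporter mRNA level measured by RT-PCR and capillary electrophoresis fluorescence.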 Conditions: HepG2 Attagene ARE/NRF2 reporter, transcription factor activity; actives raise or lower the signal. In short, it runs like this:
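Fluorescence intensity of reporter-specific cDNA fragments, separated by capillary electrophoresis, reflects mRNA induction in transfected HepG2 cells at 24 h. Activity is fitted bidirectionally, DMSO serving as baseline.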

Assay [5] in a line: ATG_Oct_MLP_CIS: Attagene CIS-FACTORIAL HepG2 Assay for human Octamer-Binding Transcription Factor (Oct) (AID 2282993). The settings on record: HepG2 Attagene cis-factorial Oct reporter, mRNA; actives raise or lower the signal. In short, it runs like this:
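Transfected HepG2 cells, 24 h treatment. Reporter mRNA quantified by RT-PCR–capillary electrophoresis; bidirectional fitting against DMSO.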

For assay [6], the target named is Cellular tumor antigen p53 (Homo sapiens) (UniProt P04637). Description: ATG_p53_CIS: Attagene CIS-FACTORIAL HepG2 Assay for human p53 Transcription Factor (AID 2282994). Conditions: HepG2 p53 cis-element reporter, Attagene mRNA; actives raise or lower the signal. The procedure, abridged: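 Transiently transfected HepG2 (multiple cis reporter transcription units); exposure 24 h; reporter RNA via RT-PCR, 6-FAM extension, 2 h HpaI digest at 37 C, CE detection; DMSO baseline.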

Assay [7] can be described thus: BSK_3C_TissueFactor: BioMAP Diversity Plus: 3C Assay for Tissue Factor Biomarker Activity (AID 2282997). Conditions: BioMAP 3C HUVEC, tissue factor biomarker readout; actives raise or lower the signal. In short, it runs like this:
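After a 24 h chemical exposure of primary human umbilical vein endothelial cells, Tissue Factor levels were quantified by ELISA.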

Assay [8] is described as follows: BSK_3C_uPAR: BioMAP Diversity Plus: 3C Assay for Urokinase-type plasminogen activator receptor (uPAR) Biomarker Activity (AID 2282998). The settings on record: BioMAP 3C HUVEC, uPAR biomarker ELISA; actives raise or lower the signal. The procedure, abridged:
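Readout: ELISA for surface uPAR. System: human umbilical vein endothelial primary cells, 24 h after chemical exposure. Analysis: bidirectional fit, DMSO baseline.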

Assay [9] is described as follows: BSK_3C_VCAM1: BioMAP Diversity Plus: 3C Assay for Vascular cell adhesion molecule 1 (VCAM1) Biomarker Activity (AID 2282999). The settings on record: BioMAP 3C HUVEC, VCAM1 ELISA, cytokine-stimulated; actives raise or lower the signal. The procedure, abridged:
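Vascular primary endothelium (human umbilical vein) was exposed to chemicals and assayed 24 h later. VCAM-1 levels came from ELISA, with DMSO serving as baseline for bidirectional fitting.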

Assay [10] in a line: BSK_4H_Eotaxin3: BioMAP Diversity Plus: 4H Assay for Eotaxin 3 Biomarker Activity (AID 2283000).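 As to outcome: CCL26 protein level quantified by ELISA in parallel with SRB cytotoxicity check.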 Conditions: primary human endothelial cells (HUVEC); actives raise or lower the signal. In short, it runs like this: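 Chemicals were added to human umbilical vein endothelium cultures, and Eotaxin-3 was quantified by ELISA at 24 h. Values were derived by bidirectional fitting with DMSO serving as negative control and activity baseline.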

The target in assay [11] is human Peroxisome Proliferator-activated Receptor delta (PPARd), PPARD (gene 5467) (UniProt Q03181). In words: ATG_PPARd_TRANS: Attagene TRANS-FACTORIAL HepG2 Assay for human Peroxisome Proliferator-activated Receptor delta (PPARd) (AID 2283002; active = hit-call score of the fitted dose curve at least 0.9, where 1 is the maximum). The procedure, abridged: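 HepG2 cells transiently transfected with multiplexed GAL4-UAS reporter units and exogenous chimeric NR-Gal4 proteins; 24 h compound exposure. Reporter mRNA measured by RT-PCR, 6-FAM labelling, HpaI digestion and capillary electrophoresis; gain of signal versus DMSO.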

Read-out in assay [12]: Intercellular Adhesion Molecule 1 (ICAM1), ICAM1 (gene 3383)
In words: BSK_3C_ICAM1: BioMAP Diversity Plus: 3C Assay for Intercellular Adhesion Molecule 1 (ICAM1) Biomarker Activity (AID 2283003). The settings on record: primary human endothelial cells (HUVEC); actives raise or lower the signal. In short, it runs like this:
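ELISA readout of ICAM1 in human umbilical vein endothelial cells in the 3C system, taken 24 h post-dose. Gain or loss of signal versus DMSO was fitted in both directions, with SRB total-protein staining run in parallel.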

A short description of assay [13]: BSK_3C_Proliferation: Cell Proliferation Assessment in the BioMAP Diversity Plus: 3C Assay (AID 2283006).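 As to AC50: potency may reflect either rise or fall in cell number versus DMSO.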 Conditions: primary human endothelial cells (HUVEC). In short, it runs like this:
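Proliferation as total protein: sulforhodamine B (0.1%) stain of TCA-fixed subconfluent human umbilical vein endothelial cells, absorbance 560 nm, 48 h after dosing. Activity fitted in both directions against DMSO baseline.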

The target in assay [14] is Peroxisome proliferator-activated receptor gamma (Homo sapiens) (UniProt P37231). Description: ATG_PPARg_TRANS: Attagene TRANS-FACTORIAL HepG2 Assay for human Peroxisome Proliferator-activated Receptor-gamma (PPARg) (AID 2283007; active = hit-call score of the fitted dose curve at least 0.9, where 1 is the maximum). In short, it runs like this: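 Read-out: reporter mRNA induction, detected by fluorescence after RT-PCR and capillary electrophoresis. Transiently transfected human HepG2 liver cells carrying a chimeric NR-Gal4 construct were dosed for 24 h; activity was fitted upward relative to DMSO.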

The target of assay [15] is Nuclear receptor subfamily 1 group I member 2 (Homo sapiens) (UniProt O75469). In words: ATG_PXR_TRANS: Attagene TRANS-FACTORIAL HepG2 Assay for human Pregnane X Receptor (PXR) (AID 2283008; active = hit-call score of the fitted dose curve at least 0.9, where 1 is the maximum). The procedure, abridged: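 Transient HepG2 transfectants carrying multiplexed reporter transcription units; PXR activity read through a Gal4 chimera. 24 h exposure. RT-PCR/CE fluorescence; upward curve fit referenced to DMSO.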

Assay [16] addresses human Peroxisome Proliferator-activated Receptor alpha (PPARa), PPARA (gene 5465) (UniProt Q07869). Description: ATG_PPARa_TRANS: Attagene TRANS-FACTORIAL HepG2 Assay for human Peroxisome Proliferator-activated Receptor alpha (PPARa) (AID 2283001; active = hit-call score of the fitted dose curve at least 0.9, where 1 is the maximum;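 as to AC50: potency for gain of reporter signal over DMSO so agonist or activator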). In short, it runs like this: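 Cells (HepG2) are transfected with multiple reporter transcription units, exposed to chemical for 24 h, then total RNA is reverse-transcribed and amplified. Labelled products are quantified by capillary electrophoresis; induction is referenced to DMSO.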

Assay [17] addresses human Retinoic Acid Receptor gamma (RARg), RARG (gene 5916) (UniProt P13631). Description: ATG_RARg_TRANS: Attagene TRANS-FACTORIAL HepG2 Assay for human Retinoic Acid Receptor gamma (RARg) (AID 2283009; active = hit-call score of the fitted dose curve at least 0.9, where 1 is the maximum). In short, it runs like this: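 Transactivation of exogenous RARg-Gal4 fusion measured as reporter transcript induction after 24 h in transfected HepG2 cells. RNA reverse-transcribed, amplified, fluorescently labeled and resolved by capillary electrophoresis; increase relative to DMSO.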

The target in assay [18] is human Retinoic Acid Receptor beta (RARb), RARB (gene 5915) (UniProt P10826). In words: ATG_RARb_TRANS: Attagene TRANS-FACTORIAL HepG2 Assay for human Retinoic Acid Receptor beta (AID 2283004; active = hit-call score of the fitted dose curve at least 0.9, where 1 is the maximum). The procedure, abridged:
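Transient transfection of HepG2 with multiple reporter units → chemical dosing, 24 h → total RNA isolation → RT with oligo(dT) → reporter-specific PCR, 6-FAM primer extension, HpaI digest → capillary electrophoresis. Positive direction vs DMSO control.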

The target of assay [19] is human RAR-related Orphan Receptor beta (RORb), RORB (gene 6096) (UniProt Q92753). Description: ATG_RORb_TRANS: Attagene TRANS-FACTORIAL HepG2 Assay for human RAR-related Orphan Receptor beta (RORb) (AID 2283010; active = hit-call score of the fitted dose curve at least 0.9, where 1 is the maximum). In short, it runs like this:
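Read-out is reporter mRNA induction, quantified by RT-PCR with fluorescent capillary electrophoresis, 24 h post-dose in transiently transfected HepG2 expressing exogenous NR-Gal4 chimera. Activity fitted upward versus DMSO.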

In assay [20] the target is Retinoic acid receptor alpha (Homo sapiens) (UniProt P10276). Description: ATG_RARa_TRANS: Attagene TRANS-FACTORIAL HepG2 Assay for human Retinoic Acid Receptor alpha (RARa) (AID 2283005; active = hit-call score of the fitted dose curve at least 0.9, where 1 is the maximum). The procedure, abridged: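 HepG2 cells transiently transfected with multiple reporter units expressing chimeric RARα-GAL4 fusion, with GAL4-UAS-driven reporters. After 24 h compound exposure, reporter mRNA induction quantified by RT-PCR and capillary electrophoresis with fluorescent labeling; gain-of-signal fitted relative to DMSO control.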

The structures appear in SMILES notation. Records with an inconclusive call do not appear. The source made the active and inactive calls. The calls were made as follows, unless noted: active = hit-call score of the fitted dose curve at least 0.9, where 1 is the maximum; inactive = score below 0.9.

The source of these data is PubChem BioAssay (EPA / NIEHS).

Sequence of human Retinoic Acid Receptor gamma (RARg), RARG (gene 5916) (P13631 whole entry, looked up, the tested form may be a part): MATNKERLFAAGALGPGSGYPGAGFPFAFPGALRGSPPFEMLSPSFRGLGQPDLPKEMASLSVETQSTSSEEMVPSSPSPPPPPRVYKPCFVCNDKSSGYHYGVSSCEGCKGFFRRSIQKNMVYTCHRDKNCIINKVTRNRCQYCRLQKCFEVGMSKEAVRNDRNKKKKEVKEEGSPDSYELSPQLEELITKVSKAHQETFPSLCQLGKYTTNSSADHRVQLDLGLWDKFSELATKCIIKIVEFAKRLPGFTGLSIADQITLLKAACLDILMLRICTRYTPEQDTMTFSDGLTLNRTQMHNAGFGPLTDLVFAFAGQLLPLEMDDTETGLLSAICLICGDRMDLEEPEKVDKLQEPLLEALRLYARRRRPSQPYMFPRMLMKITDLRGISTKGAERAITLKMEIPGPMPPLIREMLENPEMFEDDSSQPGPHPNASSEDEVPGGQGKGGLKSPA
Sequence of Peroxisome proliferator-activated receptor gamma (Homo sapiens) (P37231 whole entry, looked up, the tested form may be a part): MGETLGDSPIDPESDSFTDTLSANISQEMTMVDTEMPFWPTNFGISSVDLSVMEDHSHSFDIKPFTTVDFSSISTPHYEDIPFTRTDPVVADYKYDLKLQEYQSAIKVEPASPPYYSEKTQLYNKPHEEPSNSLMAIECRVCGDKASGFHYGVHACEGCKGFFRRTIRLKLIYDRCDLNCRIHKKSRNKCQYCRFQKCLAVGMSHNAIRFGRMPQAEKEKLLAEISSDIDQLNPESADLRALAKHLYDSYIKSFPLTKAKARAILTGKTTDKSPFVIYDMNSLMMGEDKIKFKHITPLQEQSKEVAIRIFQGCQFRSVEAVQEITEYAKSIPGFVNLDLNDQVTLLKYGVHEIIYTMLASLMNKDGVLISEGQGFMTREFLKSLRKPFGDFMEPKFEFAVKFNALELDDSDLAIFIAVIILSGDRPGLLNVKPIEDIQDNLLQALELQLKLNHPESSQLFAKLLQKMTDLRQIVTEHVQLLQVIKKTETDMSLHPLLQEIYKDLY
Sequence of human Peroxisome Proliferator-activated Receptor alpha (PPARa), PPARA (gene 5465) (Q07869 whole entry, looked up): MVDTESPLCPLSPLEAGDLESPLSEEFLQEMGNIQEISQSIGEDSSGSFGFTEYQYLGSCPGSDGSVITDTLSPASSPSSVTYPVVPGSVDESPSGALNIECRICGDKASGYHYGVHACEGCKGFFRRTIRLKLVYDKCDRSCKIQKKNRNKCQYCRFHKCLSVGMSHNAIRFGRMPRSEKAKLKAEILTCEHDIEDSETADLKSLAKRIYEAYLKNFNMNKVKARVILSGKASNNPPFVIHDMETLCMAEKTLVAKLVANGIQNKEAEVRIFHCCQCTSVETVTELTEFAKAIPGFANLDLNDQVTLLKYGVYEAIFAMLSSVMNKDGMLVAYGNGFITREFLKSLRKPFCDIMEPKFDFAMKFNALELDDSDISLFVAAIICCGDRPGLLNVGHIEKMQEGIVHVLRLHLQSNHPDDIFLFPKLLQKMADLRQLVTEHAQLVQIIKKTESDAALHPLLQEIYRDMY
Sequence of human Peroxisome Proliferator-activated Receptor delta (PPARd), PPARD (gene 5467) (Q03181 whole entry, looked up, the tested form may be a part): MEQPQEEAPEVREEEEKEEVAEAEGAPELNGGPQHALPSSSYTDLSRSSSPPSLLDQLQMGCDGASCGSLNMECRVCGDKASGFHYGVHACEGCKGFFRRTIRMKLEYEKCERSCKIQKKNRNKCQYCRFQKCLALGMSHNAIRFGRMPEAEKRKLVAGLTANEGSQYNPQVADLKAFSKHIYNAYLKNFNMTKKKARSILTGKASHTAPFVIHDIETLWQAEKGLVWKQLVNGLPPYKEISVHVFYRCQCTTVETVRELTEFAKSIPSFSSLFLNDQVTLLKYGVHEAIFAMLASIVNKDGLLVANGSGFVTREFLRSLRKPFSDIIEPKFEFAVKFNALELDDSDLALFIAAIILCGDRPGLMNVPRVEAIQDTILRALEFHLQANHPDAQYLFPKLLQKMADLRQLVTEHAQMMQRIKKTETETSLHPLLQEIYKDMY
Sequence of Myc proto-oncogene protein (Homo sapiens) (P01106 whole entry, looked up): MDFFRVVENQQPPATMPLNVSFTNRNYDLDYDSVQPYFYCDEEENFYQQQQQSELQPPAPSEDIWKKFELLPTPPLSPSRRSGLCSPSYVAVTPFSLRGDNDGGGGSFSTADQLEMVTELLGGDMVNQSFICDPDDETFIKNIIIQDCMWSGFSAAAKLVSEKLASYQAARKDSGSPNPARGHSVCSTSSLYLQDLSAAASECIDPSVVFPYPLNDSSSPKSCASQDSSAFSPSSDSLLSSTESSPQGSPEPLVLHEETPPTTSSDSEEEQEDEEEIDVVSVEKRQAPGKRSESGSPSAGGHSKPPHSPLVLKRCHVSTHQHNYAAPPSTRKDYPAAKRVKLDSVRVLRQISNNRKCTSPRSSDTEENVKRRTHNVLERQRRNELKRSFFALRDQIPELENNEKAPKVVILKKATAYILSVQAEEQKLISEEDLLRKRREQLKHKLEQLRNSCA
Sequence of Cellular tumor antigen p53 (Homo sapiens) (P04637 whole entry, looked up): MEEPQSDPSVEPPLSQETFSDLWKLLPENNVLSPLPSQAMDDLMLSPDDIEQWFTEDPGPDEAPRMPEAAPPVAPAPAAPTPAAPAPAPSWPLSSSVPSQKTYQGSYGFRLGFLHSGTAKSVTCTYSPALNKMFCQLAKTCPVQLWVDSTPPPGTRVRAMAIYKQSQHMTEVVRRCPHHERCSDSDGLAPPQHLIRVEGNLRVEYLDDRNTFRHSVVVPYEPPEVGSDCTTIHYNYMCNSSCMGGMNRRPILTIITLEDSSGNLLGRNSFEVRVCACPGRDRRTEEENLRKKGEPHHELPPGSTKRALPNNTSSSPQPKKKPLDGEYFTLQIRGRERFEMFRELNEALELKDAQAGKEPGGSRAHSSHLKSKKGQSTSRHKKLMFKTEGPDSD
Sequence of Nuclear receptor subfamily 1 group I member 2 (Homo sapiens) (O75469 whole entry, looked up, the tested form may be a part): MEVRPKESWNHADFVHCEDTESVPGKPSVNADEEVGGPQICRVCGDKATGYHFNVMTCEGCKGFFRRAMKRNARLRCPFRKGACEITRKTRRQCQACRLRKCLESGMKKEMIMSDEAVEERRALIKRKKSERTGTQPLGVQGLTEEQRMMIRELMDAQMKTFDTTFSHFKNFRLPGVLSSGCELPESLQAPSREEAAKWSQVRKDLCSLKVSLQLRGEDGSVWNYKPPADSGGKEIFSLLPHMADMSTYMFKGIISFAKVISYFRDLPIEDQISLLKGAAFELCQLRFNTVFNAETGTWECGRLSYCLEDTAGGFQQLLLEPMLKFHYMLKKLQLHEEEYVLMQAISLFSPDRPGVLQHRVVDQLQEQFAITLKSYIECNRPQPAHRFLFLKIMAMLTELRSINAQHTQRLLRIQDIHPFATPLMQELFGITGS
Sequence of human Retinoic Acid Receptor beta (RARb), RARB (gene 5915) (P10826 whole entry, looked up): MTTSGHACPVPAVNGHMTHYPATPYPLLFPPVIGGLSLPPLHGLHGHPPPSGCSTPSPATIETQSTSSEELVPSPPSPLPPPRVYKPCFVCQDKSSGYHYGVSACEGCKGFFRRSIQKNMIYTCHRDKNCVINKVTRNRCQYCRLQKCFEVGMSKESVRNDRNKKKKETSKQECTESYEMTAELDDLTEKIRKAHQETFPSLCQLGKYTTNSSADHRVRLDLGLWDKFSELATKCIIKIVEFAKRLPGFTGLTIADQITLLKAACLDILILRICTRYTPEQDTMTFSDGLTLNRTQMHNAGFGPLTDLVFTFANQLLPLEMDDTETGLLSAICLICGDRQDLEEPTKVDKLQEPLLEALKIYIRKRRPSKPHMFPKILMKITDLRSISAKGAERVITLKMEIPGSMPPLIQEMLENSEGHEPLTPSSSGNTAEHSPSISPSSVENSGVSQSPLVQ
Sequence of human RAR-related Orphan Receptor beta (RORb), RORB (gene 6096) (Q92753 whole entry, looked up, the tested form may be a part): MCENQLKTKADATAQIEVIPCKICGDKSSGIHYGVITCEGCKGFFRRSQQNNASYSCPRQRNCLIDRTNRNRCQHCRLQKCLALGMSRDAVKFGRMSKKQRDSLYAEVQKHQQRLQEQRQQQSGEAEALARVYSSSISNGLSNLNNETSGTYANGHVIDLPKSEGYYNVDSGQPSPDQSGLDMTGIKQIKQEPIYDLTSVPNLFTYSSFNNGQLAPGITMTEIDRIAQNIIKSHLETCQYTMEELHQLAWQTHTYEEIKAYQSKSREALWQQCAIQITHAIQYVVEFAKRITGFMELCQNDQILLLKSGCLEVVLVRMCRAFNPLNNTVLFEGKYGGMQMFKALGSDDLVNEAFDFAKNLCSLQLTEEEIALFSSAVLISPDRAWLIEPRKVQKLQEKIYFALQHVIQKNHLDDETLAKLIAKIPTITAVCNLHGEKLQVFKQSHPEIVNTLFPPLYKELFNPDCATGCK
Sequence of Retinoic acid receptor alpha (Homo sapiens) (P10276 whole entry, looked up, the tested form may be a part): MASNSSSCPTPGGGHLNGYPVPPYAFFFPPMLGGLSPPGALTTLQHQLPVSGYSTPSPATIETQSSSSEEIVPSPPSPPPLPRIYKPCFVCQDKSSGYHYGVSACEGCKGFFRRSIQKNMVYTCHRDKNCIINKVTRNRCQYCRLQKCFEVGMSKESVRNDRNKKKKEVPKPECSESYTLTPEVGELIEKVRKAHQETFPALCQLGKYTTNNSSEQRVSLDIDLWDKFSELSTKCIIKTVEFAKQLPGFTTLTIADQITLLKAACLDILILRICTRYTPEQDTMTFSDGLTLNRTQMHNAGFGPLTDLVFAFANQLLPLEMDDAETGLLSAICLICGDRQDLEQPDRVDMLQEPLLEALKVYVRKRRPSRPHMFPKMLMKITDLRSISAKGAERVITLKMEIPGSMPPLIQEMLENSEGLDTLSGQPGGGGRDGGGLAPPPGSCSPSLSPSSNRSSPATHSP

On to `CC(C)(C1CCC(O)CC1)C1CCC(O)CC1` (configuration not stated), for which the result in [1], in assay [2], in assay [3], in assay [4], in assay [5] and in [6] was inactive.
Take `Cc1cccc(OP(=O)(Oc2cccc(C)c2)Oc2cccc(C)c2)c1`: the outcome in assay [1], in [2], in assay [3], in assay [5], in assay [6] and in [7] was inactive. The outcome in [8], in assay [9], in assay [10], in [11] and in assay [12] was inactive. Also, the AC50 was 21.9 µM (active) in assay [4], 8.53 µM (active) in assay [13], 13.9 µM (active) in assay [14] and 0.521 µM (active) in assay [15].
Turning to `[Cl][Sn]([c]1ccccc1)([c]1ccccc1)[c]1ccccc1`, the AC50 in [1] is 228 nM (active); in assay [2], 1.4 µM (active); in assay [3], 232 nM (active); in assay [4], 0.0785 µM (active); in assay [5] it was 0.25 µM (active); in assay [6] it was 167 nM (active). In addition, the AC50 in assay [7] was 297 nM (active); in assay [8], 0.141 µM (active); in assay [9], 177 nM (active); in assay [10] it was 0.0985 µM (active); in [11], 249 nM (active); in assay [12] it was 318 nM (active). Further, the AC50 in assay [13] was 0.0518 µM (active); in assay [14] it was 0.0464 µM (active).
As to `C=CCOC(F)(C(F)(F)F)C(F)(F)F`, the molecule was called inactive in [1], in [2], in [3], in assay [4], in assay [5] and in assay [6]. Also, the call in assay [16], in assay [11] and in assay [14] was inactive.
Take `COC(=O)c1cc(Oc2ccc(Cl)cc2Cl)ccc1[N+](=O)[O-]`: the outcome in assay [1], in [2], in assay [3], in [5], in assay [6] and in assay [16] was inactive. The result in [11] and in [17] was inactive. Also, the AC50 in [4] is 56.8 µM (active); in assay [14], 20 µM (active); in [15], 13.7 µM (active).
On to `CCOP(=S)(OCC)SCS(=O)(=O)C(C)(C)C`, for which the molecule was called inactive in assay [1], in [2], in [3], in assay [4], in assay [5] and in assay [6]. Further, the outcome in assay [7], in assay [8], in assay [9], in assay [10], in assay [12] and in [18] was inactive. Moreover, the outcome in assay [13] and in assay [14] was inactive. The AC50 in [15] was 2.41 µM (active).
With `C#C[C@]1(O)CC[C@H]2[C@@H]3CCC4=CC(=O)CC[C@]4(C)[C@H]3CC[C@@]21C`, the molecule was classed as inactive in assay [1], in [2], in assay [3], in assay [4], in [5] and in [6].
As for `c1csc(-c2ccc(-c3cccs3)s2)c1`, the molecule was called inactive in assay [1], in assay [2], in assay [3], in [6], in assay [16] and in assay [11]. The molecule was called inactive in assay [17] and in assay [19]. In addition, the concentration at half-maximal activity (AC50) is 1.22 µM (active) in assay [4], 1.62 µM (active) in assay [5], 1.7 µM (active) in assay [14] and 8.5 µM (active) in [15].
As to `C#CCOC(=O)/C=C(C)/C=C/CC(C)CCCC(C)C` (configuration not stated), the molecule was classed as inactive in assay [1], in assay [2], in [3], in assay [6], in assay [7] and in [9]. For the same molecule, the call in assay [11], in assay [12], in assay [18], in assay [20], in assay [17] and in [19] was inactive. Further, the AC50 in assay [4] was 57.3 µM (active); in assay [5], 35.7 µM (active); in assay [8], 33.5 µM (active); in [10] it was 20 µM (active); in [16], 14.9 µM (active); in [13] it was 23.6 µM (active). Further, the AC50 in assay [14] was 27.8 µM (active).
